Compound activity as filed in PubChem BioAssay.
Most compounds without a hit are left out; they make up all but 5.9% or so of the library.
HSP90 refold inh: HSP90 inhibitors, primary screen, cell lysate, luminescence; inhibition, % at 5.6 µM; 290,000 compounds, 0.91% hits; AID 1789, 2009; Rabbit reticulocyte lysate, luciferase refolding luminescence, 3 h; Heat shock protein HSP 90 (rabbit reticulocyte lysate; luciferase refolding);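 active means inhibition above the screen-wide mean plus 3 SD, computed separately per campaign, cut at about 16% in these data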;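 further: inhibitors lower the luminescence because luciferase stays unfolded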
FXN GAA850 act: FXN promoter activators, primary screen, cell-based, luciferase luminescence, HEK293 lucGAA850; AID 540364, 2011; HEK293 lucGAA850 FXN promoter luciferase reporter, 24 h; percent of 10 µM SAHA response; 360,000 compounds, 0.56% hits; activation, % at 6 µM;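 active means activation above the average of all compounds screened plus 3 SD, cutoff fixed separately per campaign, cut at about 7.5% in these data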
HSF1 inhib: HSF1 inhibitors in luciferase reporter cells, primary screen, cell-based, NIH3T3, luminescence. NIH3T3-HGL HSE-luciferase, MG132-induced, luminescence 8 h; active compounds read low. activity change, negative = inhibition, % at 7.5 µM (by protocol). 300,000 compounds, 0.77% hits;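 active means more than half of replicate wells show activity change below -50%, luminescence cut by over half; inconclusive means some wells, but at most half, below -50%; inactive means no replicate well below -50%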;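 further: luciferase reports HSF-1 transcriptional activity via heat shock element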
HSF-1 act: HSF-1 activators, primary screen, NIH3T3-HGL cells, MG132 stress, luminescence, single point; NIH3T3-HGL HSF-1 luciferase reporter, 8 h; 100% = twice DMSO control signal; activation, % at 9 µM; 300,000 compounds, 1.7% hits;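 active means mean replicate activation of at least 50% with a set share of replicates each reaching 50%; inconclusive means only one of those two conditions met; inactive means mean below 50% and too few replicates reaching it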
NR0B1 inh: DAX1 (NR0B1) inhibitors, primary screen, cell-based, HEK293, Gal4-DAX1, luciferase luminescence; Nuclear receptor subfamily 0 group B member 1 (Homo sapiens), P51843; 340,000 compounds, 0.99% hits; inhibition, % at 6.75 µM; HEK293 Gal4-DAX1 luciferase reporter; AID 504766, 2011;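 active means inhibition above the mean over all tested compounds plus 3 SD, cut at about 4.2% in these data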;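 further: inhibition shows as a rise in luminescence from relieved DAX1 repression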
AHR activator: AHR activators, primary screen, cell-based, luminescence, luciferase reporter, human | Aryl hydrocarbon receptor (Homo sapiens), P35869 | AHR-responsive luciferase reporter cells | activation, % at 5 µM | 320,000 compounds, 2.5% hits; in the data active means activation above about 47%
Target sequence (P35869 whole entry, looked up): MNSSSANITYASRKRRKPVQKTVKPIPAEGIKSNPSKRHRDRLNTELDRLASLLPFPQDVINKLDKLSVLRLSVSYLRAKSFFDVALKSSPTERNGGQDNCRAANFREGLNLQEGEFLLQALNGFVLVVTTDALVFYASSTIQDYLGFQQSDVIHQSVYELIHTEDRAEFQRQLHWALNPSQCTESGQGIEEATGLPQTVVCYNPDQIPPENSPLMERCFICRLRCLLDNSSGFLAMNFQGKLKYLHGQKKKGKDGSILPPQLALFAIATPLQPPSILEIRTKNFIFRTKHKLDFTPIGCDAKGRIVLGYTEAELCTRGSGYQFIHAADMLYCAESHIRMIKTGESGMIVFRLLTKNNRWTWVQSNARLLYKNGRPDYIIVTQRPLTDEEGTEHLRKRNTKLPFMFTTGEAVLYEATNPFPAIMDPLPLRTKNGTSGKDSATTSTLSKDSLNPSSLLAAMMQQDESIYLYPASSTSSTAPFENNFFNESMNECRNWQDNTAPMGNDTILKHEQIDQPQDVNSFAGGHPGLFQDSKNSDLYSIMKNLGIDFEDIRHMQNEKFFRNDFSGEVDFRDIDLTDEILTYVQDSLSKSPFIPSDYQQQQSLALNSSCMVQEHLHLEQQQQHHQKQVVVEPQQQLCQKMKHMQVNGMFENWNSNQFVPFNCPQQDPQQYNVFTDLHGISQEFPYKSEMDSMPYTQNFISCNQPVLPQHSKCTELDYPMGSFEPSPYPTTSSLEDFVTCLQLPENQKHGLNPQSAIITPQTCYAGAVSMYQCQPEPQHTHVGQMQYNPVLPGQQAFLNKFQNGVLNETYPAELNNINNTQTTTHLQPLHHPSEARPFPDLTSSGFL
HSP90 confirm: HSP90 inhibitors, confirmation, cell lysate, luminescence; shares compounds with HSP90 refold inh; rabbit reticulocyte lysate, luciferase refolding luminescence, 3 h; inhibition, % at 5.9 µM; 2,300 compounds, 64% hits; AID 1846, 2009; in the data active means inhibition above about 18%
luciferase ctr: firefly luciferase inhibitors, HSP90 counter-screen, confirmation, artefact control for HSP90 inhibitor project, biochemical, luminescence, triplicate | shares compounds with HSP90 refold inh | purified native firefly luciferase | inhibition, % at 5.9 µM | 2,300 compounds, 48% hits;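 active means inhibition above the mean inhibition of all tested sample wells plus 3 SD, cut at about 10% in these data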
Numbers stand for hits.

What do the screens show for `Cc1cc(C)c(S(=O)(=O)/N=C2\C=C(Nc3ccc(C(=O)O)cc3)C(=O)c3ccccc32)c(C)c1`?
HSP90 refold inh: 45.9; FXN GAA850 act: inactive; HSF1 inhib: -87.4; HSF-1 act: inactive; NR0B1 inh: inactive; AHR activator: inactive; HSP90 confirm: 78.8; luciferase ctr: inactive

What do the screens show for `CCOc1ccc(CN2CCN(C/C=C/c3ccc(OC)cc3)CC2CCO)cc1` (stereo not given)?
HSP90 refold inh: inactive; FXN GAA850 act: inactive; HSF1 inhib: inactive; HSF-1 act: inactive; NR0B1 inh: inactive; AHR activator: inactive

How did CCn1c(C)nc2cc(C(=O)NNC(=S)Nc3ccccc3)ccc21 do in these assays?
HSP90 refold inh: 34.1; FXN GAA850 act: inactive; HSF1 inhib: -67.0; HSF-1 act: inactive; NR0B1 inh: inactive; AHR activator: inactive; HSP90 confirm: 31.6; luciferase ctr: 26.7

How did COc1ccccc1N(Cc1ccccc1)S(=O)(=O)c1cccc(C(=O)Nc2cc(C)ccn2)c1 do in these assays?
HSP90 refold inh: 38.3; FXN GAA850 act: inactive; HSF1 inhib: inactive; HSF-1 act: inactive; NR0B1 inh: inactive; AHR activator: inactive; HSP90 confirm: 57.7; luciferase ctr: 40.8

Results for Cn1nc(C(=O)NNC(=O)CCc2ccccc2Cl)c2ccccc2c1=O ?
FXN GAA850 act: inactive; HSF1 inhib: inactive; HSF-1 act: inactive; NR0B1 inh: inactive; AHR activator: inactive

What do the screens show for `O=C(NCCN1CCOCC1)c1cc(-c2ccc(Br)cc2)on1`?
HSP90 refold inh: inactive; FXN GAA850 act: inactive; HSF1 inhib: inactive; HSF-1 act: inactive; NR0B1 inh: inactive; AHR activator: inactive

How did CC1CCCN(C(=O)CN(C)S(=O)(=O)c2cccc3nsnc23)C1 (stereo not given) do in these assays?
HSP90 refold inh: inactive; FXN GAA850 act: inactive; HSF1 inhib: inactive; HSF-1 act: inactive; NR0B1 inh: inactive; AHR activator: inactive

Results for CCOC(=O)C1CCN(C(=O)COC(=O)c2ccc3c(c2)C(=O)N(c2ccc(OCC)cc2)C3=O)CC1 ?
HSP90 refold inh: inactive; FXN GAA850 act: inactive; HSF1 inhib: inactive; HSF-1 act: inactive; NR0B1 inh: inactive; AHR activator: inactive

How did CC(C)c1nc(C(=O)N2CCCC(N3CCN(c4cccc(Cl)c4)CC3)C2)cs1 (stereo not given) do in these assays?
HSP90 refold inh: inactive; FXN GAA850 act: inactive; HSF1 inhib: inactive; HSF-1 act: inactive; NR0B1 inh: inactive; AHR activator: inactive

Results for Cc1ccc(OCc2nc(-c3ccccn3)no2)c(Br)c1 ?
HSP90 refold inh: 40; FXN GAA850 act: inactive; HSF1 inhib: inactive; HSF-1 act: inactive; NR0B1 inh: inactive; AHR activator: inactive; HSP90 confirm: 65; luciferase ctr: 61

Results for CCOC(=O)c1ccc(COc2ccc(C(C)C)cc2)o1 ?
HSP90 refold inh: 33.5; FXN GAA850 act: inactive; HSF1 inhib: inactive; HSF-1 act: 54.1; NR0B1 inh: inactive; AHR activator: inactive; HSP90 confirm: 71.4; luciferase ctr: inactive

Results for COc1cc(OC)c(NC2=CC(=O)C(=O)c3ccccc32)cc1Cl ?
HSP90 refold inh: 44.0; FXN GAA850 act: inactive; HSF1 inhib: inactive; HSF-1 act: inactive; NR0B1 inh: inactive; AHR activator: inactive; HSP90 confirm: 34.3; luciferase ctr: inactive

What do the screens show for `CCc1ccn2cc(-c3ccc4c(c3)OCO4)nc2c1`?
HSP90 refold inh: 73; FXN GAA850 act: inactive; HSF1 inhib: inactive; HSF-1 act: inactive; AHR activator: inactive; HSP90 confirm: 86; luciferase ctr: 85

Results for O=C(Cc1ccc(NC(=O)C2CCN(C(=O)c3ccccc3)CC2)cc1)Nc1cccc(C(=O)N2CCCC2)c1 ?
FXN GAA850 act: inactive; NR0B1 inh: inactive

How did O=C(Nc1ccccc1Sc1ccccc1)c1ccc(F)cc1 do in these assays?
HSP90 refold inh: inactive; FXN GAA850 act: inactive; HSF1 inhib: inactive; HSF-1 act: inactive; NR0B1 inh: inactive; AHR activator: inactive

How did Cc1ccc(CN(C(=O)Cc2cccs2)C(C(=O)NC2CCCC2)c2ccncc2)cc1 (stereo not given) do in these assays?
HSP90 refold inh: inactive; FXN GAA850 act: inactive; HSF1 inhib: inactive; HSF-1 act: inactive; NR0B1 inh: inactive; AHR activator: inactive

Results for C[C@@H](C(=O)Nc1ccc2c(c1)OCCO2)n1c(=O)[nH]c2ccccc2c1=O ?
HSP90 refold inh: 54; FXN GAA850 act: inactive; HSF1 inhib: -77; HSF-1 act: inactive; NR0B1 inh: inactive; AHR activator: inactive; HSP90 confirm: 66; luciferase ctr: 69

What do the screens show for `Cc1ccc(/C=C2\SC(=S)N(CCCC(=O)Nc3ccccn3)C2=O)cc1`?
HSP90 refold inh: 33.5; FXN GAA850 act: inactive; HSF1 inhib: -66.6; HSF-1 act: inactive; NR0B1 inh: inactive; AHR activator: inactive; HSP90 confirm: 38.5; luciferase ctr: inactive

Results for COc1ccc(-c2nc3c(n2O)CCc2c-3no[n+]2[O-])cc1 ?
HSP90 refold inh: 36.6; FXN GAA850 act: inactive; HSF1 inhib: inactive; HSF-1 act: inactive; NR0B1 inh: inactive; AHR activator: inactive; HSP90 confirm: inactive; luciferase ctr: inactive

What do the screens show for `O=C(Nc1ccccc1Cl)c1cc(C2CCCN(C(=O)c3cccs3)C2)on1` (stereo not given)?
FXN GAA850 act: inactive

Results for Cc1cc(C(=O)COC(=O)c2ccncc2)c(C)n1Cc1ccco1 ?
HSP90 refold inh: 26; FXN GAA850 act: inactive; HSF1 inhib: inactive; HSF-1 act: inactive; NR0B1 inh: inactive; AHR activator: inactive; HSP90 confirm: 41; luciferase ctr: 75

What do the screens show for `O=C(Nc1ccc(NC(=O)C2CC2)cn1)c1ccccc1`?
HSP90 refold inh: 17; FXN GAA850 act: inactive; HSF1 inhib: inactive; HSF-1 act: inactive; NR0B1 inh: inactive; AHR activator: inactive; HSP90 confirm: 39; luciferase ctr: 21

Results for COc1cc(/C=C2\CC(C(C)(C)C)C/C(=C\c3cc(OC)c(OC)c(OC)c3)C2=O)cc(OC)c1OC (stereo not given) ?
HSP90 refold inh: 18.9; FXN GAA850 act: inactive; HSF1 inhib: inactive; HSF-1 act: 53.3; NR0B1 inh: inactive; AHR activator: inactive; HSP90 confirm: 19.8; luciferase ctr: inactive

What do the screens show for `CN(C)/C=C/C(=O)c1ccccc1`?
HSP90 refold inh: inactive; FXN GAA850 act: inactive; HSF1 inhib: inactive; HSF-1 act: inactive; NR0B1 inh: inactive; AHR activator: inactive
